From PubChem BioAssay AID652154 (Broad Institute, 2013)
Among all 360,000 compounds or so, about 4,200 (1.2%) were called active.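 The calls were made as follows: active = mean replicate inhibition at least 60% with every replicate also reaching 60%; inconclusive = only one of the two criteria is met; inactive = mean below 60% and not all replicates reaching 60%.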 Only a selection was taken, and actives are over-represented in it overall.

Assay: PAX8 transcriptional activity inhibition in RMG-I – RMG-I cells, luciferase, single concentration, primary screen (AID 652154);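 also: luciferase light reporting Pax8 driven TPO promoter activity; plate controls were median of neutral control wells for no effect and mitoxantrone controls for full effect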
Conditions: RMG-I TPO-luciferase reporter, SteadyGlo, 24 h; at 12.6 µM; stronger effect = higher value

inhibition, inactive:
O=C(C[C@H]1CC[C@H]2[C@@H](COC[C@@H](O)CN2Cc2cccc(C(F)(F)F)c2)O1)NCc1ccncc1 -1.84%
O=C(OCC(=O)N1CCN(C(=O)c2ccco2)CC1)c1ccc(Cl)c(Cl)c1 6.78%
CCNC(=O)[C@H]1[C@H](CO)[C@H]2Cn3c(ccc(-c4ccc(OC)cc4)c3=O)[C@H]2N1Cc1ccccc1 21.7%
C=CC[C@H](CC(=O)NCCO)C(=O)N[C@@H](COC(=O)[C@@H](CC=C)Cc1ccc(F)cc1)Cc1c[nH]c2ccccc12 8.97%
O=C(C[C@@H]1CC[C@@H]2[C@H](COC[C@H](O)CN2C(=O)Nc2cccc(Cl)c2)O1)NCCCN1CCOCC1 -32.8%
COc1ccc(S(=O)(=O)Nc2ccc3c(c2)C(=O)N([C@@H](C)CO)C[C@H](C)[C@H](CN(C)S(=O)(=O)c2ccc(F)cc2)OCCCC[C@@H](C)O3)cc1 34%
O=C(c1cccnc1)N1CC[C@@H]2[C@@H](CO)Nc3ccc(-c4ccccc4)cc3[C@@H]21 1.4%
O=C(C[C@@H]1CC[C@@H]2[C@H](COC[C@@H](O)CN2C(=O)c2ccccc2F)O1)N1CCOCC1 5.42%
C[C@@H]1CN([C@H](C)CO)C(=O)c2cc(NS(=O)(=O)c3cccs3)ccc2O[C@@H](C)CCCCO[C@@H]1CN(C)S(=O)(=O)c1ccc(Cl)cc1 32.3%
C/C=C/c1ccc([C@@H]2[C@H](CO)N(CC3CCCC3)C23CN(C(=O)CC)C3)cc1 18.8%
O=C(c1ccncc1)N1CCCCN2[C@H](CO)[C@@H](c3ccc(C#Cc4ccccn4)cc3)[C@H]2C1 5.08%
CN(C)C=NC(=O)c1cccn1-c1ncc(C(F)(F)F)cc1Cl 5.77%
C[C@H]1CN([C@@H](C)CO)C(=O)Cc2cc(NS(=O)(=O)c3cccs3)ccc2O[C@@H]1CN(C)Cc1ccc(Oc2ccccc2)cc1 -11%
C[C@H]1CN([C@@H](C)CO)C(=O)Cc2cc(NS(=O)(=O)c3ccc(F)cc3)ccc2O[C@H]1CN(C)Cc1ccc(C(F)(F)F)cc1 -55.2%
CN(C)C(=O)[C@@H]1[C@@H](CO)[C@@H]2Cn3c(cccc3=O)[C@@H]2N1C(=O)C1CCC1 -6.21%
Cn1cnc(S(=O)(=O)N2C[C@@H](O)COC[C@@H]3O[C@H](CC(=O)NCc4ccc(F)cc4)CC[C@H]32)c1 -3.38%
O=C(C[C@H]1C[C@@H]2c3cc(NC(=O)c4cccnc4)ccc3O[C@@H]2[C@@H](CO)O1)NCc1ccccc1F -5.11%
CC(C)NC(=O)N1CCCCN2[C@@H](CO)[C@@H](c3ccc(C#Cc4ccccc4)cc3)[C@@H]2C1 1.5%
C[C@H](CO)N1C[C@H](C)[C@@H](CN(C)C)Oc2ccc(N(C)C)cc2C1=O -23.1%
CCCN1C[C@@H](C)[C@@H](OC)CN(C)C(=O)c2cc(NC(=O)Nc3cccc(F)c3)ccc2OC[C@@H]1C 13.5%
C[C@@H]1CCCCO[C@H](CN(C)Cc2ccncc2)[C@@H](C)CN([C@H](C)CO)C(=O)c2cc(NC(=O)CCCN(C)C)ccc2O1 -4.23%
CN(C)CC#Cc1ccc([C@@H]2[C@H](CO)N3CCCCN(C(=O)NC4CCCC4)C[C@@H]23)cc1 6.59%
CS(=O)(=O)N1[C@H](CO)[C@H](c2ccccc2)C12CN(C(=O)C1CC1)C2 -2.16%
CC(=O)c1ccc(S(=O)(=O)N2CCC(Oc3ccc(-n4cnnn4)cc3)CC2)cc1 -37.6%
CC(=O)c1ccc(S(=O)(=O)N2CCC3(CC2)OCCO3)cc1 -17.6%
COc1ccc(S(=O)(=O)Nc2ccc3c(c2)C(=O)N([C@H](C)CO)C[C@H](C)[C@H](CN(C)S(=O)(=O)c2ccc(Cl)cc2)O3)cc1 -6.19%
CC(C)C#Cc1ccc2c(c1)O[C@@H](CN(C)Cc1ccncc1)[C@@H](C)CN([C@@H](C)CO)S2(=O)=O -12.5%
COc1ccc([Si](C)(C)[C@@H]2[C@@H](CCO)O[C@]3(C(=O)N(Cc4cccc(N5CCCCC5=O)c4)c4ccccc43)[C@H]2C)cc1 3.33%
COc1ccc(-c2ccc([C@@H]3[C@@H](CO)N4C(=O)CN(Cc5ccccc5)C[C@@H]34)cc2)cc1 -17%
O=C(CC1CC1)N1[C@@H]2CN(S(=O)(=O)c3ccccc3F)c3ccccc3[C@@H]2[C@@H]1CO -3.48%
O=C(C1=C[C@@H](c2ccccc2)C[C@@H](OCCCCO)O1)N1CCN(Cc2ccccc2)CC1 2.95%
COc1cc(C2CC(=O)Oc3cc(OC)c(OC)c(OC)c32)cc(OC)c1OC (configuration not stated) -2.9%
COc1cc(C(=O)CCc2ccc3c(c2)OCO3)cc(OC)c1OC -6.52%
Cc1ccccc1S(=O)(=O)N1[C@@H]2CNC[C@H]1C2c1ccc(-c2cccnc2)cc1 (some centres not stated) 19.3%
CC(C)C(C)NC(=O)COc1nc2ccccc2nc1N(C)C1CCCCC1 (configuration not stated) 0.996%
CC(C)c1cc(C(=O)NC2CCCCCC2)c2ccccc2n1 -9.13%

inhibition, active:
COc1ccc(-c2cc(C(F)(F)F)nc(S(C)(=O)=O)n2)cc1OC 122%
CCOC(=O)Nc1ccc2c(c1)N(C(=O)CCCl)c1ccccc1[S@]2=O 120%
O=C(NC1=CC(=O)c2ccccc2C1=O)c1ccccc1 99.2%
CC1Cc2ccccc2N1C(=O)CSc1nnc(C2CC2)n1C (configuration not stated) 78.3%
C=CCC[C@@H](Cc1ccc(F)cc1)C(=O)OC[C@H](Cc1c[nH]c2ccccc12)NC(=O)[C@@H](CC=C)CC(=O)N(CCO)Cc1ccccc1 75.3%
Cc1cccc(CS(=O)(=O)c2ncc(Cl)c(C(=O)Nc3ccc(F)cc3)n2)c1 96.3%
COC(=O)C(CC#Cc1ccc2c(c1)[C@]1(C(=O)N2)[C@H](c2ccccc2OCCO)N2[C@H](c3ccccc3)[C@H](c3ccccc3)OC(=O)[C@H]2[C@@H]1C(N)=O)C(=O)OC 92.9%
CC(=O)c1ccc(S(=O)(=O)N2CCN(C(=O)/C=C/c3ccc4ccccc4n3)CC2)cc1 79.4%
COc1ccc([Si](C)(C)[C@@H]2[C@@H](CCO)O[C@]3(C(=O)N(Cc4ccccc4)c4ccc(N5CCC5=O)cc43)[C@H]2C)cc1 101%
COc1cc(C2c3cc4c(cc3C(O)C3COC(=O)C23)OCO4)cc(OC)c1OC (configuration not stated) 77.3%
CN(c1ccc2nc3ccccc3c(=O)n2n1)C1CCCCC1 86%
